Gli-Sufu antag = blocks Gli-Sufu signaling in a luciferase reporter; AID 588413; 0.74% of 340,000 active; Sufu-KO-LIGHT fibroblasts, Gli luciferase reporter luminescence; inhibition, % at 5 µM;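 active = inhibition above about 55%, limit read from the data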;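 note: 0% = DMSO-treated cells and 100% = wells with medium but no cells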
NR5A2 inv ag = NR5A2 inverse agonism in reporter assay; 0.13% of 360,000 active; AID 602396; O00482; HEK293T StAR-luciferase reporter, LRH-1 transfected, 24 h; inhibition, % at 3.6 µM;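 active = inhibition above the mean inhibition of all tested compounds plus 3 SD, cut at about 73% in these data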;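 note: 0% = DMSO wells and 100% = reporter-only cells lacking LRH-1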
NCOA2 inhibitor = human SRC2 (NCOA2) inhibition. HEK293 GAL4-SRC2 luciferase reporter, luminescence. Q15596. 0.17% of 370,000 active. inhibition, % at 9 µM;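 active = inhibition above the mean inhibition of all tested compounds plus 3 SD, set per campaign, cut at about 52% in these data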;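 note: 0% = DMSO treated cells and 100% = cells given Gossypol at 36 µM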
SRC3 inh = human NCOA3 inhibition. Q9Y6Q9. HEK293 GAL4-SRC3 luciferase reporter, luminescence. inhibition, % at 3.6 µM. 0.17% of 360,000 active. AID 588352;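 active = inhibition above a per-campaign cutoff, the mean of all compounds plus 3 SD, cut at about 60% in these data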;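 note: 0% = DMSO-treated cells and 100% = gossypol-treated cells at 36 µM; higher means less SRC3-driven luciferase light from the GAL4 reporter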
NR2F2 inh = blocks human COUP-TFII nuclear receptor | P24468 | HEK293T NGFI-A luciferase reporter, luminescence | inhibition, % at 8.6 µM | 0.7% of 370,000 active;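 active = inhibition above a per-plate cutoff, mean inhibition of test wells between control levels plus 3 SD, cut at about 38% in these data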;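 note: cells cotransfected with COUP-TFII expression vector driving the NGFI-A reporter; 0% = median of COUP-TF2 test wells and 100% = reporter-only cells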
NCOA1 inh = inhibitors of human steroid receptor coactivator 1 (SRC1). HEK293 GAL4-SRC1 luciferase reporter, luminescence. inhibition, % at 3.6 µM. 0.12% of 360,000 active. AID 588354;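 active = inhibition above the campaign mean plus 3 SD, with each screening campaign given its own cutoff, cut at about 60% in these data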;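 note: 0% = DMSO treated cells and 100% = gossypol at 36 µM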
VP16 Luc counter = counter-screen for COUP-TFII antagonists: inhibitors of VP16 | shares compounds with NR2F2 inh | 25% of 2,500 active | inhibition, % at 8.5 µM | HEK293 Gal4-VP16 luciferase reporter, luminescence; in the data active = inhibition above about 13%
NR2F2 inh conf = COUP-TFII (NR2F2) inhibition, confirmation assay; shares compounds with NR2F2 inh; HEK293 NGFI-A luciferase reporter, luminescence; inhibition, % at 8.5 µM; 45% of 2,500 active;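 active = mean inhibition over three repeats above a set limit taken from the earlier primary screen, cut at about 38% in these data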;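 note: 100% = cells given the luciferase reporter alone without the COUP-TF2 vector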
* hit, by the source's call; nt = no result shown. An excerpt weighted towards active compounds, which were near 1.3% of everything screened.

SMILES	Gli-Sufu antag	NR5A2 inv ag	NCOA2 inhibitor	SRC3 inh	NR2F2 inh	NCOA1 inh	VP16 Luc counter	NR2F2 inh conf
Cc1ccccc1CN1CCCCC(NC(=O)c2ccc(-c3ccccc3)cc2)C1=O (stereo unspecified)	nt	nt	16	nt	57*	nt	-15	41*
Cc1ccc(-n2c(SCC(=O)c3ccc(F)cc3)nnc2-c2cccnc2)cc1	nt	nt	9	nt	6	nt	nt	nt
Cc1cccc(C(=O)O/N=C(\N)c2ccccn2)c1	-6	-7	48	-44	47*	-21	-173	-111
CCCNc1nc2c(c(=O)n(C)c(=O)n2C)n1CCc1ccccc1	32	14	-1	5	19	13	nt	nt
CCN(CC)CC(C)(C)C(=O)/C=C/c1ccc(/C=C/C(=O)C(C)(C)CN(CC)CC)cc1	37	91*	74*	27	93*	54	89*	101*
O=C(NCCc1ccccc1)OCc1cn(Cc2ccccc2C(F)(F)F)nn1	nt	nt	12	nt	-14	nt	nt	nt
COCCn1c(C)cc(C(=O)CSc2nc3ccccc3s2)c1C	0	2	9	29	50*	25	-57	31
CN(Cc1cccc2cnccc12)C(=O)c1cc(COc2ccc(F)cc2F)on1	43	29	13	27	45*	22	-4	20
Nc1ccc2c(c1)OC1(CCCC1)O2	24	26	66*	55	65*	50	-10	11
COc1ccc(C(=O)OCCN(C)C2CN(Cc3cn(Cc4cccc(F)c4)nn3)S(=O)(=O)C2)cc1OC (stereo unspecified)	nt	nt	-18	nt	-11	nt	nt	nt
Cc1cc(OCC(=O)Nc2ccncc2)cc(C)c1Br	-11	35	-1	21	58*	19	-3	37
Cc1ccc(OCC(=O)NC(=S)Nc2ccccn2)c(Br)c1	-64	8	35	27	50*	30	-54	12
CCCCCc1ccc(OCCCC[n+]2ccc(C)cc2)c(CCCCC)c1	86*	42	-17	12	56*	-1	21*	32
COCCCN1C(=O)[C@H](CC(=O)NCC2CCCCC2)[C@]2(C(=O)OC)CCCCC=C12	nt	nt	11	nt	-11	nt	nt	nt
COc1cc2[nH]c(C(=O)Nc3ccc4c(c3)OCCO4)cc2c(OC)c1OC	-3	-17	2	7	-28	15	nt	nt
COc1ccc(CCCc2n[nH]c(=S)o2)cc1	11	-6	-11	3	9	3	nt	nt
COc1ccc(NC(=O)CN(C)C(=O)c2cccc(S(=O)(=O)N3CCN(c4ccc(F)cc4)CC3)c2)cc1	16	14	24	17	46*	-4	-2	17
CC(C)(C)OC(=O)NC1CCN(c2nc(-c3ccc(Br)cc3)cs2)CC1	nt	nt	nt	nt	39*	nt	0	-4
O=C(NCc1ccncc1)C1Cc2c(-c3ccccc3Oc3ccccc3)ccnc2O1 (stereo unspecified)	nt	4	19	-7	38*	-2	-2	-4
COc1ccc(CNC(=O)Cc2nn(C)c(=O)c3ccccc23)cc1	50	22	11	14	49*	10	4	24
O=C(/C=C/c1ccc(S(=O)(=O)N2CCOCC2)cc1)NCc1ccccc1Cl	5	9	14	12	7	11	nt	nt
CCn1c2ccccc2c2cc(C=NNC(=O)CSc3nc4ccccc4c(=O)n3-c3ccccc3)ccc21	nt	nt	-22	nt	-7	nt	nt	nt
CN(C)S(=O)(=O)Oc1ccc(C(=O)Nc2cccc(C(F)(F)F)c2)cc1	-3	1	-1	9	54*	11	-20	16
CS(=O)(=O)N(CC(=O)N1CCN(c2cccc(Cl)c2)CC1)C1CCCCC1	4	2	19	14	-5	-16	nt	nt
Cc1nnsc1NC(=O)OCc1ccc(C(C)(C)C)cc1	3	39	26	19	56*	6	-8	38*
SMILES	Gli-Sufu antag	NR5A2 inv ag	NCOA2 inhibitor	SRC3 inh	NR2F2 inh	NCOA1 inh	VP16 Luc counter	NR2F2 inh conf
COc1ccc(C(=O)CSc2nnc(-c3n[nH]c4c3CCC4)n2N)cc1OC	nt	nt	-145	nt	-131	nt	nt	nt
Cc1cc(C)cc(NC(=O)/C=C/c2ccc([N+](=O)[O-])s2)c1	12	2	1	7	-4	-6	nt	nt
O=C(NCc1nc2ccccc2[nH]1)c1ccc(Cl)c(S(=O)(=O)N2CCCC2)c1	11	-9	-28	-17	-1	-4	nt	nt
Cc1ccc(NC(=O)C2CC3CCC2C3)c(C)c1 (stereo unspecified)	nt	nt	nt	nt	-12	nt	nt	nt
CC1CCN(S(=O)(=O)c2cc(C(=O)N3CCN(c4ccccc4)CC3)ccc2Br)CC1	nt	2	4	0	47*	9	9	45*
CCCN(CCC)CCCNC(=O)c1cc2cc3ccc(OC)cc3nc2o1	-6	-13	-5	-5	-3	-23	nt	nt
Cc1csc(NC(=O)c2ccc(COc3ccccc3F)o2)n1	nt	nt	-18	nt	-11	nt	nt	nt
Cc1cccc(-n2ncc3c2CCCC3NC(=O)C2(C(N)=O)CC2)c1C (stereo unspecified)	63*	51	28	30	66*	28	4	52*
Cc1oc(-c2ccccc2F)nc1CS(=O)(=O)CC(=O)NCCCN1CCN(C)CC1	-2	-12	-13	12	2	-1	nt	nt
Cc1c(CCC(=O)N[C@@H](CC(C)C)C(=O)O)c(=O)oc2cc3oc4c(c3cc12)CCCC4	13	6	45	8	46*	6	21*	26
CCOC(=O)[C@@]12CCCC=C1N(CCc1ccc(Cl)cc1)C(=O)[C@H]2CC(=O)NCc1cccc2ccccc12	nt	nt	-13	nt	-8	nt	nt	nt
CC(C)(C)c1ccc(-c2nnc(SCC(=O)Nc3cccc4ccccc34)n2Cc2ccco2)cc1	nt	nt	-11	nt	38*	nt	4	11
O=C(c1cccs1)N1CC[C@H]2[C@H](CCCN2Cc2ccc(F)cc2)C1	nt	nt	-5	nt	-13	nt	nt	nt
CC1(C)C=Cc2ccc(O)c(C(=O)/C=C/c3ccccc3)c2O1	nt	nt	nt	nt	44*	nt	18*	17
O=C(Nc1cccc(S(=O)(=O)c2cccc(NC(=O)c3ccco3)c2)c1)c1ccco1	17	15	17	31	70*	-27	5	32
COC(=O)[C@]12C[C@H](CC(=O)NCC3CCCCC3)C(=O)N(Cc3ccc(Cl)cc3Cl)C1=C[C@H](C(C)C)O[C@@H]2C1CC1	nt	nt	10	nt	9	nt	nt	nt
COc1ccc(C(C)=O)cc1CSc1nnc(Nc2ccccc2)s1	26	23	9	38	50*	7	3	36
O=[N+]([O-])c1ccc(NN=Cc2ccccc2O)nc1	22	2	-3	17	-16	-18	nt	nt
O=c1c2cc3cccnc3nc2ncn1Cc1cccs1	nt	nt	11	nt	1	nt	nt	nt
CC1CCc2nc(N)c(C#N)c(-c3cccnc3)c2C1 (stereo unspecified)	-12	41	39	63*	52*	72*	14*	24
